Where “and” joins values, the source holds several entries; their conditions need not be identical. Equal entries are not always repeated. For some of these results: Results with a measured potency or affinity are listed apart. More than one record can exist for a structure, and the calls need not agree. Calls of active or inactive are those of the source. Rule as the data show it, unless noted: active = parasite load remaining mostly below about 12% (no sharp cut-off); inactive = mostly above about 10%.

We go through 6 molecules from PubChem BioAssay.

Test [1] in a line: liver-stage malaria parasite growth inhibition, primary screen, cell-based, HepG2, luciferase luminescence, HepG2 viability (AID 624349).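 Also: 100% = mean of DMSO negative control wells on the same plate.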 The note with it: P. berghei liver stage in HepG2, luciferase luminescence, concentration not given here; parasite load remaining: stronger effect = lower value; viability: measured here: HepG2 viability without parasites.
Test [2] deals with 6-phosphogluconate dehydrogenase, decarboxylating (Homo sapiens) (UniProt P52209). In words: 6PGD enzyme inhibitors, primary screen, biochemical, human, recombinant enzyme, NADPH absorbance (AID 1159550;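 active = at least 20% inhibition of 6-phosphogluconate dehydrogenase activity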). The note with it: recombinant 6PGD, NADPH absorbance 341 nm; at 10 µM; stronger effect = higher value.
Sequence of 6-phosphogluconate dehydrogenase, decarboxylating (Homo sapiens) (P52209 whole entry, looked up): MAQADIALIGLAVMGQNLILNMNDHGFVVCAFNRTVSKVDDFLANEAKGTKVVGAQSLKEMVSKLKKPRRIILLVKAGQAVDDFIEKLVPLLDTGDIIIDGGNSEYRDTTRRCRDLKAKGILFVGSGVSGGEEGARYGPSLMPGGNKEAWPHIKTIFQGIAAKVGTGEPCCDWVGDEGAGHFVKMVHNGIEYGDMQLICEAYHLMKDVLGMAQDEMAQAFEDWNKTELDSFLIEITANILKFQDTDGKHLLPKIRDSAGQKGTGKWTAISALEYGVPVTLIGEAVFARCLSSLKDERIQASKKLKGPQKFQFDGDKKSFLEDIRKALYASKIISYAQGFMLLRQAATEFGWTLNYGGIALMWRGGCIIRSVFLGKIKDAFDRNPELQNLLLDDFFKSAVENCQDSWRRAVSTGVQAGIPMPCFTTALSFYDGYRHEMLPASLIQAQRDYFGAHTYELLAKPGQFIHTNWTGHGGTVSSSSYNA
Test [3] can be described thus: differential killing of epithelial or mesenchymal cells, primary screen, imaging, PC-3E GFP, TEM4-18 mCherry, co-culture (AID 1345086;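 active = compounds killing one labelled cell type while sparing the other, by normalised counts and ratio limits, not self-fluorescent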;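 as to all read-outs here: cells exposed to compound for 72 h before imaging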;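 as to red/green cell ratio (normalised): normalised mesenchymal count divided by normalised epithelial count so high means epithelial killing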). The note with it: imaging cell counts, at 1 µM; for red/green cell ratio (normalised): actives lie on both sides, counts scaled to control wells, 1 = unselective.
The nature of test [4]: sensitizers of A549 cells to miR-34 induction, primary screen, imaging, A549 dox-inducible miR-34, nuclei and caspase counts (AID 1347080;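 active = compounds whose cell count with miR-34 switched on is under 0.7 times the count with it off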). The note with it: A549 miR-34 inducible, Hoechst nuclei count, 48 h.
Test [5] concerns the target NAD(+) hydrolase SARM1 (Homo sapiens) (UniProt Q6SZW1). In words: SARM1 TIR NADase inhibitors, cell lysate, NAD-Glo luminescence (AID 1508614;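 active = compound whose remaining NAD level is above about 45 nM, limit read from the data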;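 also: higher remaining NAD means stronger inhibition of SARM1 NADase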). The note with it: SAM-TIR HEK293T lysate NADase, at 1 µM, stronger effect = higher value.
Test [6] in a line: polyglutamine-triggered caspase-3 activation inhibitors, cell-based (AID 1583). The following applies: polyglutamine-induced caspase-3 activation, cell assay; stronger effect = higher value;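 tested at 10 µM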.
Test [7] is described as follows: suppressors of polyQ aggregation in yeast, 75Q-TubU reporter (AID 1593). The following applies: Yeast 75Q polyglutamine aggregation reporter.
Test [8] in a line: rescue of polyQ-huntingtin neuronal dysfunction in worms, whole organism, C. elegans mechanosensory neurons, N-terminal huntingtin (AID 1599). The note with it: touch response, stronger effect = higher value.
Test [9] is described as follows: inhibitors of mitochondrial cytochrome c release, biochemical, purified mitochondria (AID 1603).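 Also: mouse liver mitochondria challenged with calcium chloride; signal normalized to the plate average as 100%.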 The following applies: stronger effect = lower value.
Test [10] in a line: inhibitors of polyQ protein aggregation (AID 1604). The following applies: polyglutamine-induced protein aggregation inhibition assay; stronger effect = higher value; tested at 2.5 µM.
A short description of test [11]: enhancers of glutamate uptake in motor neurons, MN-1 cell line (AID 1612).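 Also: tested at 1 µM final; 0% = mean of DMSO vehicle wells on each plate; positive means more glutamate uptake than control and negative means less.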 The note with it: MN-1 motor neuron cells, stronger effect = higher value.
Test [12] can be described thus: suppressors of polyglutamine aggregation in yeast, 75Q-TubH (AID 1616). The note with it: S. cerevisiae 75Q-TubH polyglutamine aggregation suppression; stronger effect = higher value.
The nature of test [13]: reducers of polyQ inclusions in PC12 cells, cell-based, NGF-treated PC12, GFPQ80 (AID 1614).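 Also: lower means fewer inclusions and 0 means no inclusions at all.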 The note with it: PC12 NGF-treated GFP-polyQ80 inclusion reduction.
The target in test [14] is Mitogen-activated protein kinase 7 (Homo sapiens) (UniProt Q13164). Description: ERK5 transactivation activators in reporter cells, primary screen, cell-based, HTS (AID 1508626;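 active = luciferase signal above three times the same-plate solvent-only control wells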;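 also: luciferase driven by Gal4-ERK5 fusion binding five Gal4 sites before minimal TATA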). The note with it: HeLa Gal4-ERK5 transactivation, 18 h, at 5 µM, stronger effect = higher value.
Sequence of Mitogen-activated protein kinase 7 (Homo sapiens) (Q13164 whole entry, looked up, the tested form may be a part): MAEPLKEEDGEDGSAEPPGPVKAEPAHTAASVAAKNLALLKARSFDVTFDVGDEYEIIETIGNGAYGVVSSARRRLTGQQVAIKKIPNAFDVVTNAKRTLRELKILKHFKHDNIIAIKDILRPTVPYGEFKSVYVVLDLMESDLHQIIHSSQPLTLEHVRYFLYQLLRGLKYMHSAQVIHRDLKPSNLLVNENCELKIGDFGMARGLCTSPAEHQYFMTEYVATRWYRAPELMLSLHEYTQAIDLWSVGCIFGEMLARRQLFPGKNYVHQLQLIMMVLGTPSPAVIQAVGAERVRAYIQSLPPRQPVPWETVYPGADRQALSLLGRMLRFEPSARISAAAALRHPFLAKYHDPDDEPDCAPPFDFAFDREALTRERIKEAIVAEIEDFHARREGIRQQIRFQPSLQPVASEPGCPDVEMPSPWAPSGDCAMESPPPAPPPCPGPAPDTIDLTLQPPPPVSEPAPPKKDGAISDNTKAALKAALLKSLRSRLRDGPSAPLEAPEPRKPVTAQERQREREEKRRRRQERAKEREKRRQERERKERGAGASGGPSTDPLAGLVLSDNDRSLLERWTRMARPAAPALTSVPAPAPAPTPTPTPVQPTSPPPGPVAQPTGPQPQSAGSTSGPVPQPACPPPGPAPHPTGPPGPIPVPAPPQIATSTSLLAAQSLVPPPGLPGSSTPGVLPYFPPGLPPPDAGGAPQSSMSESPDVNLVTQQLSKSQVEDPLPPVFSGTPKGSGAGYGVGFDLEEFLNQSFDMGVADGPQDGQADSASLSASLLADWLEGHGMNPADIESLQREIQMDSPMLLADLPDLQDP
Test [15] is described as follows: viability rescue of complex I mutant cybrids, primary screen, cell-based, galactose medium, ATP luminescence (AID 1645843;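 active = z-score of at least 1.8 in each of two replicates, scored against plate mean and spread of sample wells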;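 also: positive z means more ATP and so rescue of galactose-driven cybrid death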). The following applies: complex I mutant cybrid cells, 72 h, stronger effect = higher value.
Setting [16] is: measured here: epithelial PC-3E GFP cell survival.
The mark [17] stands for this setting: measured here: mesenchymal TEM4-18 mCherry cell survival.
Setting [18] is: stronger effect = lower value, cell number ratio, induced over uninduced.
The mark [19] stands for this setting: measured here: relative caspase fold change +Dox/-Dox.
[20] abbreviates: measured here: total cells with miR-34 induction, stronger effect = lower value.
Where [21] appears, read: measured here: total cells without miR-34 induction.

Sequence of NAD(+) hydrolase SARM1 (Homo sapiens) (Q6SZW1 whole entry, looked up): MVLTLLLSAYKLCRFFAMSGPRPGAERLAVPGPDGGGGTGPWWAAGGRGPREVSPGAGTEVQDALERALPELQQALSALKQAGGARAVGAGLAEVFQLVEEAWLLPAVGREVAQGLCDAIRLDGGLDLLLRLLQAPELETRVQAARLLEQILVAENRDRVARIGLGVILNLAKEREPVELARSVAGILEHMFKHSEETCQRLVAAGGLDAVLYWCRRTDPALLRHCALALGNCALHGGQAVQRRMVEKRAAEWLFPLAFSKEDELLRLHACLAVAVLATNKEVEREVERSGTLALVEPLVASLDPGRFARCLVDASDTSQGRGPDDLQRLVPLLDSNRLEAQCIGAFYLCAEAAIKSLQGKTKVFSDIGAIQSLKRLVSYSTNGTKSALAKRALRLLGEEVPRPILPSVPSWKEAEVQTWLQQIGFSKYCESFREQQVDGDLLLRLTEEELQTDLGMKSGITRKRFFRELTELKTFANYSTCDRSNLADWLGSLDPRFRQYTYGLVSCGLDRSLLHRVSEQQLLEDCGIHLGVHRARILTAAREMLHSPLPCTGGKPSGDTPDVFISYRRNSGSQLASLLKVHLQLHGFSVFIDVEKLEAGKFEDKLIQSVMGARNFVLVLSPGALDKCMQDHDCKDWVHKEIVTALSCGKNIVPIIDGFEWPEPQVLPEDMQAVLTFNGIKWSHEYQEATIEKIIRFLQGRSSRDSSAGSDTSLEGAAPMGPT

`COc1ccc2c(c1OC)C(=O)O[C@H]2[C@H]1c2c(cc3c(c2OC)OCO3)CCN1C`: in test [1], the parasite load remaining is 93.3% (inactive) and 73.1% (inactive). Further, the viability in test [1] is 64.7% and 94.8%. In test [2], the inhibition is 4.17% (inactive). Also, the red/green cell ratio (normalised) in test [3] was 1.15 (inactive). Further, the values for the normalised cell number in test [3] (setting [16]) and in test [3] (setting [17]) were 1.08 and 1.24, respectively. Further, the fold change in test [4] (setting [18]) was 0.877 (inactive); in [4] (setting [19]), 1.33. For the same molecule, the cell count turned out to be 8940 in test [4] (setting [20]) and 10200 in [4] (setting [21]).

For the molecule `CC(=O)Oc1cccc(C(=O)O)c1OC(C)=O`, the inhibition in [2] was 0.748% (inactive). For the same molecule, the red/green cell ratio (normalised) in test [3] was 0.81 (inactive). The normalised cell number in [3] (setting [16]) came out at 1.05; in test [3] (setting [17]), 0.86. Also, the remaining NAD in [5] is 10 nM (inactive).

In the case of `CCN(CC)Cc1ccc(Nc2ccnc3cc(Cl)ccc23)cc1O`, the inhibition in test [6] was -50.2%; in test [2], 4.92% (inactive). The score in test [7] is 1.49. The rescue above control in [8] was found to be 8.25. Further, in test [9], the cytochrome c release ratio amounted to 0.74. The molecule also had an inhibition of aggregation in test [10] of 65.5%. For the same molecule, the glutamate uptake change in test [11] was 1.51%. Also, in test [12], the aggregation suppression score was determined as 1.68. Further, in test [1], the parasite load remaining was -0.345% (active) and 0.905% (inactive). Further, the viability in test [1] is 63% and 59.3%. For the same molecule, in [3], the red/green cell ratio (normalised) is 0.8 (inactive). In addition, the values for the normalised cell number in test [3] (setting [16]) and in test [3] (setting [17]) were 1.14 and 0.91, respectively. The fold change in test [4] (setting [18]) was 0.936 (inactive); in test [4] (setting [19]), 0.896. Moreover, the cell count in test [4] (setting [20]) was found to be 8520; in [4] (setting [21]), 9100.

`NC(N)=O`: the values for the inhibition in [6] and in test [2] were 5.74% and -2.6% (inactive), respectively. The molecule also came in with a score in [7] of 1.17. In test [8], this molecule gave a rescue above control of 4.79. Besides, the cytochrome c release ratio in test [9] worked out at 1.04. In test [10], this molecule had an inhibition of aggregation of 43.7%. Besides, the glutamate uptake change in test [11] is -1.11%. This molecule also displayed an inclusion score in test [13] of 2. This molecule also showed an aggregation suppression score in test [12] of 1.21. The parasite load remaining in test [1] was 107% (inactive) and 54.8% (inactive). Also, the viability in test [1] was 72.7% and 99.5%. The red/green cell ratio (normalised) in [3] is 0.95 (inactive). Moreover, the normalised cell number in test [3] (setting [16]) was found to be 1.22; in [3] (setting [17]), 1.16. Also, the fold change in test [4] (setting [18]) is 0.93 (inactive); in test [4] (setting [19]), 2.44. The cell count in [4] (setting [20]) stood at 12300; in [4] (setting [21]), 13300. Besides, the remaining NAD in test [5] is 10 nM (inactive). The luciferase signal in test [14] was 52 AU (inactive).

In the case of `CN1C(CC(=O)c2ccccc2)CCCC1CC(O)c1ccccc1` (stereo not given), the values for the inhibition in test [6] and in [2] were 17.8% and -10.3% (inactive), respectively. The score in test [7] worked out at 1.4. In test [8], this molecule came in with a rescue above control of -4.31. The cytochrome c release ratio in [9] was 0.5. The molecule further came in with an inhibition of aggregation in [10] of 65.4%. In addition, the glutamate uptake change in [11] worked out at 3.53%. This molecule also yielded an inclusion score in [13] of 2. The aggregation suppression score in test [12] is 1.27. Further, the parasite load remaining in test [1] was 97.3% (inactive). Also, the viability in test [1] came to 69.7%. For the same molecule, the red/green cell ratio (normalised) in test [3] was 1.04 (inactive). For the same molecule, the normalised cell number in test [3] (setting [16]) was 0.88; in [3] (setting [17]) it was 0.92. Also, the fold change was 0.965 (inactive) in [4] (setting [18]) and 1.77 in [4] (setting [19]). Further, the cell count in test [4] (setting [20]) turned out to be 10200; in [4] (setting [21]), 10600. For the same molecule, in test [5], the remaining NAD is 10 nM (inactive). For the same molecule, the luciferase signal in test [14] was 268 AU (active). The z-score in test [15] was 0.16 (inactive).

As for `CCCCCCCCCc1ccc(OCCOCCOCCOCCOCCOCCOCCOCCOCCO)cc1`, in test [1], the parasite load remaining is -0.79% (active). The same molecule registered a viability in test [1] of 85%. Moreover, the inhibition in test [2] is -15.2% (inactive). In test [3], the red/green cell ratio (normalised) is 1.03 (inactive). Also, the normalised cell number was 1.14 in test [3] (setting [16]) and 1.18 in test [3] (setting [17]). Moreover, the fold change in test [4] (setting [18]) is 0.78 (inactive); in test [4] (setting [19]), 2.5. The cell count in test [4] (setting [20]) worked out at 2440; in test [4] (setting [21]), 3120. In addition, the remaining NAD in test [5] is 10 nM (inactive). Moreover, the luciferase signal in test [14] was 40 AU (inactive).

What is called viability is a per cent measure of how many cells are alive, often set against a control. By inhibition is commonly meant the relative decrease from the control value, in per cent.
